This is an account of results in PubChem BioAssay (NCATS).

In experiment [1] the target is Aldehyde dehydrogenase, mitochondrial (Homo sapiens) (UniProt P05091). The experiment can be described thus: qHTS for Inhibitors of the Aldehyde Dehydrogenase Family (ALDH2) Primary screen (AID 2061308; also: nearly all actives have a fitted effect of over 55% in size). (In general: In qHTS, concentration-response curves come from the screen itself.)
The target of experiment [2] is Retinaldehyde dehydrogenase 3 (Homo sapiens) (UniProt P47895). The experiment can be described thus: qHTS for Inhibitors of the Aldehyde Dehydrogenase Family (ALDH1A3) Primary screen (AID 2061315).

Results filed as inconclusive are left out. A call without a number means that no potency is given here. Calls of active or inactive are those of the source. Calls follow the shape of the dose curve; as a rule, active = well fitted curve in the direction sought with a large enough effect; inconclusive = small, poorly fitted or top-dose-only effect, or another doubt; inactive = no such curve, though single readings can be large; an effect the other way counts as inactive or inconclusive.

Consider `S=C(Nc1ccc(Cl)c(Cl)c1)Nc1nnc(-c2ccncc2)o1`, for which the Potency entry in experiment [1] and in experiment [2] was “inactive” throughout.
`Cc1cc(OCCCSc2nc(-c3ccc(C(C)(C)C)cc3)nc3cc(=O)[nH]n23)ccc1Cl`: the Potency result in experiment [1] and in experiment [2] was “inactive” each time.
Consider `CCOc1ccccc1-c1nnc2n1N=C(c1ccc(OC)c(OC)c1)CS2`, for which the Potency entry in experiment [1] and in experiment [2] was “inactive” throughout.
Turning to `Cc1ccc(NS(=O)(=O)c2cc3c(cc2NC(C)CO)NC(=O)CC3)cc1C` (centres undefined), the Potency entry in experiment [1] and in experiment [2] was “inactive” each time.
Take `O=[N+]([O-])c1nccn1CO[C@@H](CO)[C@H](O)CO`: the Potency entry in experiment [1] and in experiment [2] was “inactive” each time.
For `N=c1c2c(ncn1CCN1CCOCC1)Oc1ccc3ccccc3c1C2c1ccccc1` (centres undefined), the Potency entry in experiment [1] and in experiment [2] was “inactive” each time.
On to `Cc1cccc(CNc2ccnc(-c3ccc(F)cc3F)n2)c1`, for which the Potency result in experiment [1] and in experiment [2] was “inactive” in each case.
For `Cc1cc2c(s1)c1cnn(Cc3ccccc3F)c(=O)c1n2Cc1ccccc1F`, the Potency entry in experiment [1] and in experiment [2] was “inactive” each time.
Turning to `O=C(NCCc1nc2ccccc2n1CCOc1ccc2cccnc2c1)C1CCCCC1`, the Potency result in experiment [1] and in experiment [2] was “inactive” throughout.
Consider `COc1cccc(CN2C(=O)c3ccccc3NC2c2ccc(OC)c(COc3c(C)cc(NC(C)=O)cc3C)c2)c1` (centres undefined), for which the Potency result in experiment [1] and in experiment [2] was “inactive” each time.
Turning to `Cc1ccc(S(=O)(=O)Nc2ccccc2C(=O)Nc2nc(-c3ccccc3)co2)cc1`, the Potency entry in experiment [1] and in experiment [2] was “inactive” in each case.
As for `C[C@@H]1O[C@@H](O[C@H]2[C@H](O[C@H]3CC[C@@]4(C)C(CC[C@]5(C)C4CC=C4[C@@H]6CC(C)(C)CC[C@]6(C(=O)O)CC[C@]45C)[C@]3(C)CO)OC[C@H](O)[C@@H]2O)[C@H](O)[C@H](O[C@@H]2OC[C@@H](O)[C@H](O)[C@H]2O)[C@H]1O` (some centres undefined), the Potency entry in experiment [1] and in experiment [2] was “inactive” in each case.
Consider `Cc1cc(N[S+](=O)([O-])c2ccc(NC(=O)Cc3ccc4c(c3)OCCO4)cc2)no1`, for which the Potency entry in experiment [1] and in experiment [2] was “inactive” throughout.
As to `Cc1ccc(C2=NN(CC(=O)NCCc3ccccc3)C(=O)C2)cc1`, the Potency entry in experiment [1] and in experiment [2] was “inactive” throughout.
`Cc1cc(C)nc(NC(=S)N2CCN(c3noc4ccccc34)CC2)c1`: the Potency result in experiment [1] and in experiment [2] was “inactive” each time.
On to `Cc1cc(C)nc(NC(=S)N2CCN(c3ccc(C(F)(F)F)cc3C(F)(F)F)CC2)c1`, for which the Potency entry in experiment [1] and in experiment [2] was “inactive” each time.
For the compound `Cc1cc(C)n2ncc(C(=O)NC(C)C)c2n1`, the Potency entry in experiment [1] and in experiment [2] was “inactive” in each case.
For `Cc1ccc(CNc2ncnc3ccc(-c4ccoc4C)cc23)o1`, the Potency result in experiment [1] and in experiment [2] was “inactive” each time.
With `COc1cc(-c2nc(Nc3ccc(F)c(F)c3)c3ccccc3n2)c(F)cn1`, the Potency result in experiment [1] and in experiment [2] was “inactive” each time.
Regarding `Oc1cc(-c2ccc(N3CCCCC3)nc2)cc2cccnc12`, the Potency entry in experiment [1] and in experiment [2] was “inactive” in each case.
Consider `CC(C)(C)c1ccc(NC(=O)c2cccs2)cn1`, for which the Potency result in experiment [1] and in experiment [2] was “inactive” each time.
With `COc1ccc2nc(-c3ccc(C#N)cc3)sc2c1`, the Potency result in experiment [1] and in experiment [2] was “inactive” throughout.
In the case of `N#Cc1nc(Nc2cc(F)cc(F)c2)c2ncn(CCN3CCCC3)c2n1`, the Potency result in experiment [1] and in experiment [2] was “inactive” throughout.
Consider `CCOC(=O)c1cccc(-n2cnc(/C=C3\NC(=O)N(CC(=O)OC(C)(C)C)C3=O)c2)c1`, for which the Potency result in experiment [1] and in experiment [2] was “inactive” in each case.
With `COC(=O)c1ccc2c(c1)S(=O)(=O)NC2=O`, the Potency entry in experiment [1] and in experiment [2] was “inactive” throughout.
With `Cc1cn([C@H]2C[C@H](N[S+](=O)([O-])Cc3cccc([N+](=O)[O-])c3)[C@@H](CO)O2)c(=O)[nH]c1=O`, the Potency result in experiment [1] and in experiment [2] was “inactive” throughout.
`Cc1ccnc(NC(=S)N2CCCc3ccc(C(F)(F)F)cc32)c1`: the Potency result in experiment [1] and in experiment [2] was “inactive” throughout.
On to `COc1cc(F)c(S(=O)(=O)N2CCCN(S(=O)(=O)c3cccc(NC(C)=O)c3)CC2)c(F)c1`, for which the Potency result in experiment [1] and in experiment [2] was “inactive” throughout.
On to `CC(=O)c1ccc(N2CCN(S(=O)(=O)c3ccc4c(c3)CCCC(=O)N4)CC2)cc1`, for which the Potency entry in experiment [1] and in experiment [2] was “inactive” in each case.
On to `Cc1cc2c(s1)c1cnn(Cc3cc(F)c(Cl)cc3Cl)c(=O)c1n2C`, for which the Potency entry in experiment [1] and in experiment [2] was “inactive” each time.
In the case of `O=C(Cn1nc(-c2ccc(C(F)(F)F)cc2)ccc1=O)NCCc1ccccc1`, the Potency result in experiment [1] and in experiment [2] was “inactive” each time.
In the case of `CNc1oc(-c2cccc(Cl)c2)nc1C#N`, the Potency result in experiment [1] and in experiment [2] was “inactive” in each case.
`COc1ccc(-c2nc3ccc(Cl)cc3c(=O)n2Cc2ccccc2)cc1COc1ccc(NC(C)=O)cc1`: the Potency result in experiment [1] and in experiment [2] was “inactive” in each case.
As for `O=C(NC1CCCc2c1cnn2-c1ccc(F)cc1F)c1ccccc1` (centres undefined), the Potency entry in experiment [1] and in experiment [2] was “inactive” in each case.
Take `Cc1cc(C)nc(NC(=S)N2CCN(C3=Nc4ccccc4Oc4ccccc43)CC2)c1`: the Potency entry in experiment [1] and in experiment [2] was “inactive” each time.
For the compound `O=S(=O)(NC1CCN(S(=O)(=O)c2c(F)cccc2F)C1)c1ccc2c(c1)OCCO2` (centres undefined), the Potency result in experiment [1] and in experiment [2] was “inactive” in each case.
`C=C1C(=O)OC2CC3(C)C(CC12)C(C)=CC(O)C3OC(C)=O` (centres undefined): the Potency result in experiment [1] and in experiment [2] was “inactive” throughout.
For the compound `O=C(N/C=C/c1ccccc1)c1cccc([S+](=O)([O-])Nc2ccccc2F)c1`, the Potency result in experiment [1] and in experiment [2] was “inactive” each time.
Turning to `CC[C@@H]1C(=O)O[C@]23C=C[C@@H]4C(C(=O)OC)=CO[C@H](O[C@@H]12)[C@@H]43`, the Potency entry in experiment [1] and in experiment [2] was “inactive” throughout.
Take `CCOC(=O)c1c(-c2ccc(OC)cc2)csc1NC(=O)C1CCCO1` (centres undefined): the Potency entry in experiment [1] and in experiment [2] was “inactive” throughout.
On to `CC(Nc1nc(-c2ccccc2C(F)(F)F)nc2ccccc12)c1ccc(-c2ccncc2)cc1` (centres undefined), for which the Potency entry in experiment [1] and in experiment [2] was “inactive” in each case.
As for `O=C1CN(S(=O)(=O)c2c(F)cccc2F)CCN1S(=O)(=O)c1ccc2c(c1)OCCO2`, the Potency result in experiment [1] and in experiment [2] was “inactive” in each case.
